Data from ChEMBL document CHEMBL1961873, “Compounds: GSK PKIS; Assays: Nanosyn kinase panel” (2012).
Several values for one entry are separate records, joined by “and”; a condition that tells them apart may be missing. Equal entries are not always repeated.

What was measured:
[1] = biological target: Tyrosine-protein kinase Fyn (Homo sapiens) (UniProt P06241); conditions: at 1 µM
[2] = biological target: Tyrosine-protein kinase HCK (Homo sapiens) (UniProt P08631); conditions: at 0.1 µM
[3] = biological target: Tyrosine-protein kinase HCK (Homo sapiens) (UniProt P08631); conditions: at 1 µM
[4] = biological target: Insulin-like growth factor 1 receptor (Homo sapiens) (UniProt P08069); conditions: at 0.1 µM
Insulin-like growth factor 1 receptor (Homo sapiens), sequence (P08069 31-736 limits assumed): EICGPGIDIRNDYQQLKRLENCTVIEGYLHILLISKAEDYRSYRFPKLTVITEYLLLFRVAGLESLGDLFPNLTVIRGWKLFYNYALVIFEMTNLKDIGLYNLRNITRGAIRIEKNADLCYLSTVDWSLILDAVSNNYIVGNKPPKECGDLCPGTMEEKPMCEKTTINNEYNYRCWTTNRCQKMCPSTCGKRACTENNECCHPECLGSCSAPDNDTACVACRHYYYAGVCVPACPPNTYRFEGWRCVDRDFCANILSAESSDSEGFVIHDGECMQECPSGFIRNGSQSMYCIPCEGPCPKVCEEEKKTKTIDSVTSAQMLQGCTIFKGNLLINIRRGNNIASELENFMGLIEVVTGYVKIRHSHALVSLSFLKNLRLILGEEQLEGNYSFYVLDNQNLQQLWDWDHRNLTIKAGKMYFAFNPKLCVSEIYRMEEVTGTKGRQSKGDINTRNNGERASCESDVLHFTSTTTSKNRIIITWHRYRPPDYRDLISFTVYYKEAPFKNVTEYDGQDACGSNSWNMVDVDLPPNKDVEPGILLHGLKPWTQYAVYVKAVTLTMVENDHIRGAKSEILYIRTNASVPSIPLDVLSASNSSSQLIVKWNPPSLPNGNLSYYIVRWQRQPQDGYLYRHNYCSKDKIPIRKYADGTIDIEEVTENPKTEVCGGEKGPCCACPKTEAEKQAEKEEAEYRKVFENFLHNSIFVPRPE
Insulin-like growth factor 1 receptor (Homo sapiens), sequence (P08069 741-1367 limits assumed): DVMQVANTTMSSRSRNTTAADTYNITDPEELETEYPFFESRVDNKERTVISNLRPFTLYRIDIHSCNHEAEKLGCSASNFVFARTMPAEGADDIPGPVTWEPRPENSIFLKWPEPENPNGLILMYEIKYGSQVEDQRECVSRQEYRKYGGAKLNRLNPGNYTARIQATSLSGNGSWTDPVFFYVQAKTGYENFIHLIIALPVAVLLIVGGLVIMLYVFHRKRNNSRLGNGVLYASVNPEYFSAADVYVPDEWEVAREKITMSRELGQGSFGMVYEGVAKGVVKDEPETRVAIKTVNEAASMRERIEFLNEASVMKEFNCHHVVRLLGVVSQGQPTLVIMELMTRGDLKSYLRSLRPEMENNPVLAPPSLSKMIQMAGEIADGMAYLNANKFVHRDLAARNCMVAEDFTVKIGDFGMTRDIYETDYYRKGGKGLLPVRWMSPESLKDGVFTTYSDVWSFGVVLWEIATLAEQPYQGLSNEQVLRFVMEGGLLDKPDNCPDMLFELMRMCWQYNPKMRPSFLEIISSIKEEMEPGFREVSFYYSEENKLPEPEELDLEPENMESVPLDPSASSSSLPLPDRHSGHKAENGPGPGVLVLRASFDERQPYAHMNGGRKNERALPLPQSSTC

[5] = biological target: Insulin-like growth factor 1 receptor (Homo sapiens) (UniProt P08069); conditions: at 1 µM
[6] = biological target: Insulin receptor (Homo sapiens) (UniProt P06213); conditions: at 0.1 µM
Insulin receptor (Homo sapiens), sequence (P06213 28-758 limits assumed): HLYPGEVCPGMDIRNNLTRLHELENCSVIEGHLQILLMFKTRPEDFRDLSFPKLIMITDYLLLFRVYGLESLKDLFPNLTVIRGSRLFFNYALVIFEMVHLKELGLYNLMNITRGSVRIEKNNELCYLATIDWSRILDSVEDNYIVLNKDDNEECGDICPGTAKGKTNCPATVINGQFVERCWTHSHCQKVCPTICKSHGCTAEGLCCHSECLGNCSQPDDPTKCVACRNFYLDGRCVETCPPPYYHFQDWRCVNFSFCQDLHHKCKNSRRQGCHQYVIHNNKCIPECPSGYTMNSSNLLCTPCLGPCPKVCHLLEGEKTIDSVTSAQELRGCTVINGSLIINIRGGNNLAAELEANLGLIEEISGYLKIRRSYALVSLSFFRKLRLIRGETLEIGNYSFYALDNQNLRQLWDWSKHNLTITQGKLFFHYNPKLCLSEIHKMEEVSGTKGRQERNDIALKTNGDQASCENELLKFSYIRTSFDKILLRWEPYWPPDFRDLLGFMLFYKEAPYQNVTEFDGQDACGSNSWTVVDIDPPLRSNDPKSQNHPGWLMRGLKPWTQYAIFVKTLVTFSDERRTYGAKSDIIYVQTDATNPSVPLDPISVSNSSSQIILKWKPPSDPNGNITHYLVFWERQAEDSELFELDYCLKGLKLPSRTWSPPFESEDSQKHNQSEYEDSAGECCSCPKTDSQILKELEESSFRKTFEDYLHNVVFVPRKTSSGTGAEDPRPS
Insulin receptor (Homo sapiens), sequence (P06213 763-1382 limits assumed): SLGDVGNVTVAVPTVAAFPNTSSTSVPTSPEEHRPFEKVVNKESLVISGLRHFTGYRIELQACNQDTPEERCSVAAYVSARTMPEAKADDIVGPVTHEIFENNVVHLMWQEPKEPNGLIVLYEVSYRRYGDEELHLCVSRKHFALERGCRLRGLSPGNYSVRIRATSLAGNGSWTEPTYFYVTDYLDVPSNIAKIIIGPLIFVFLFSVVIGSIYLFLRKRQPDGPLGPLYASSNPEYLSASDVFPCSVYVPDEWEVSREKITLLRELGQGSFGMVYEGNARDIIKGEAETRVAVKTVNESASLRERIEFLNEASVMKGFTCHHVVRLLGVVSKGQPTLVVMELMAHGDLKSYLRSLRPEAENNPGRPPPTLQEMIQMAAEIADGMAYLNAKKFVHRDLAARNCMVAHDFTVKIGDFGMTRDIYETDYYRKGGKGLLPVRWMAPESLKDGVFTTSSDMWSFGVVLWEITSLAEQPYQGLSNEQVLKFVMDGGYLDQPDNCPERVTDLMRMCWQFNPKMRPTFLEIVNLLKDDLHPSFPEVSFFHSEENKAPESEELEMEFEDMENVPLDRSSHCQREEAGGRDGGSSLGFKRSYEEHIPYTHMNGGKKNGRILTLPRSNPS

[7] = biological target: Insulin receptor (Homo sapiens) (UniProt P06213); conditions: at 1 µM
[8] = biological target: Insulin receptor-related protein (Homo sapiens) (UniProt P14616); conditions: at 0.1 µM
Insulin receptor-related protein (Homo sapiens), sequence (P14616 27-742 limits assumed): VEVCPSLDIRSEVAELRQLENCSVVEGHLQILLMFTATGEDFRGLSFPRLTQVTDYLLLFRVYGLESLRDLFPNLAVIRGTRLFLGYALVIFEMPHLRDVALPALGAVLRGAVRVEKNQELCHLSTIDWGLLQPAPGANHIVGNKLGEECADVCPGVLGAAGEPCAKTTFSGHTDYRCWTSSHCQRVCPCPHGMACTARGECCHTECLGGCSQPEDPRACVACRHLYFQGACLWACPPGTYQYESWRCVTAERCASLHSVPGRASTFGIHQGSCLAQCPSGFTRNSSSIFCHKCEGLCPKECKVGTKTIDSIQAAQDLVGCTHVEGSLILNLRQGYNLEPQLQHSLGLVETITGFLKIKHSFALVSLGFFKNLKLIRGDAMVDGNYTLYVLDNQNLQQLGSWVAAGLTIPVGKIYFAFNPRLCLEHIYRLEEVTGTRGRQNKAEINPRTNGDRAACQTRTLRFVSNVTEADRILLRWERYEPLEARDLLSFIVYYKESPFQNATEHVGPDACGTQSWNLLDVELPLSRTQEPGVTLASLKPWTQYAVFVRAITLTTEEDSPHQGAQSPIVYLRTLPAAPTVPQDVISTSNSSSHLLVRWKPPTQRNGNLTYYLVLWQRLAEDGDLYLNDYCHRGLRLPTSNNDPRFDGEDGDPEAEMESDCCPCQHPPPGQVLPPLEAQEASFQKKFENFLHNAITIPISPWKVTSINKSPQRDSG
Insulin receptor-related protein (Homo sapiens), sequence (P14616 747-1297 limits assumed): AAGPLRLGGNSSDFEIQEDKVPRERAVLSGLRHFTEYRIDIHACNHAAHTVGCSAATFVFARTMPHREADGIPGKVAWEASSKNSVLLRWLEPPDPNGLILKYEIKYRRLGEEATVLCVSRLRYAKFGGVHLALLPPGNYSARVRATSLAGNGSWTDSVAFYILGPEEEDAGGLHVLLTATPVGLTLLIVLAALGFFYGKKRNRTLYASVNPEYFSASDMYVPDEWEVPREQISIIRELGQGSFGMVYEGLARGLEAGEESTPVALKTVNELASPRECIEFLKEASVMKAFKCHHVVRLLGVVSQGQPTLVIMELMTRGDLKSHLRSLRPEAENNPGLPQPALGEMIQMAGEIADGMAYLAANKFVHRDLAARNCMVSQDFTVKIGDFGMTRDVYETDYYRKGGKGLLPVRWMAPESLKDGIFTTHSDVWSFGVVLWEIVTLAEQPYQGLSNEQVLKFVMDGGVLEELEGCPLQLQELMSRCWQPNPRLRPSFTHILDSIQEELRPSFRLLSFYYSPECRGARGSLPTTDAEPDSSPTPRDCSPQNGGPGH

[9] = biological target: Insulin receptor-related protein (Homo sapiens) (UniProt P14616); conditions: at 1 µM
[10] = biological target: T1, Tyrosine-protein kinase ITK/TSK (Homo sapiens) (UniProt Q08881); conditions: at 0.1 µM;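 further: mean percent inhibition of ITK from the GSK PKIS screen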
T1 sequence (whole entry): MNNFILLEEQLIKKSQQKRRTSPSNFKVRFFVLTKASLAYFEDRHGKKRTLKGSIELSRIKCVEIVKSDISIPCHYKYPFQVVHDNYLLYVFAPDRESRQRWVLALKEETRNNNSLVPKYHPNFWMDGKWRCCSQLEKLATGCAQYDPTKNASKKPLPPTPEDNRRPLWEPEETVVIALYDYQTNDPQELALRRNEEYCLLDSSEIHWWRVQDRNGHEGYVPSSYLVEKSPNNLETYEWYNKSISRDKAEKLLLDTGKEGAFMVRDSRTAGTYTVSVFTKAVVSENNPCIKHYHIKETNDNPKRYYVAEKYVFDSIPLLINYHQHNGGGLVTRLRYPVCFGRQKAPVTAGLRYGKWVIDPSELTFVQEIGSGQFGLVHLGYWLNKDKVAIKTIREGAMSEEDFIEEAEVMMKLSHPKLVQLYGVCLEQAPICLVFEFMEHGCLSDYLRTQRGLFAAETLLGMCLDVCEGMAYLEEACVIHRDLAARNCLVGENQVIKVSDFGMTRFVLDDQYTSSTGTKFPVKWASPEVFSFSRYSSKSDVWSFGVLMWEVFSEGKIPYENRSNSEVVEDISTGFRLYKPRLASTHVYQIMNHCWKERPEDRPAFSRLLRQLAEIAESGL

Tyrosine-protein kinase Fyn (Homo sapiens), sequence (P06241 2-537 limits assumed): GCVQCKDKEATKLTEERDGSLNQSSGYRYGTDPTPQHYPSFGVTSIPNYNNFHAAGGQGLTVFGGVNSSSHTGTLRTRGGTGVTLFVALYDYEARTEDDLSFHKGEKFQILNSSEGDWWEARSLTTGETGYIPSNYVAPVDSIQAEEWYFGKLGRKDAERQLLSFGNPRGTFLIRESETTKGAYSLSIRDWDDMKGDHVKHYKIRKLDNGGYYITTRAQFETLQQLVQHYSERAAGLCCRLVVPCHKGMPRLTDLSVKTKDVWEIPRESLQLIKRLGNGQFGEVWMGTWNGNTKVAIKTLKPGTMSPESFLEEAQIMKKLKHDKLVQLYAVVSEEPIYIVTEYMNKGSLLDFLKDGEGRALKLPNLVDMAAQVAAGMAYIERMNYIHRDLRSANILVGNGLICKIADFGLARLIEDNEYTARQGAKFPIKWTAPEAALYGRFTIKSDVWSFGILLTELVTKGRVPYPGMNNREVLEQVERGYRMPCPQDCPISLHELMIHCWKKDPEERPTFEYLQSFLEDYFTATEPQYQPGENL
Tyrosine-protein kinase HCK (Homo sapiens), sequence (P08631 2-526 limits assumed): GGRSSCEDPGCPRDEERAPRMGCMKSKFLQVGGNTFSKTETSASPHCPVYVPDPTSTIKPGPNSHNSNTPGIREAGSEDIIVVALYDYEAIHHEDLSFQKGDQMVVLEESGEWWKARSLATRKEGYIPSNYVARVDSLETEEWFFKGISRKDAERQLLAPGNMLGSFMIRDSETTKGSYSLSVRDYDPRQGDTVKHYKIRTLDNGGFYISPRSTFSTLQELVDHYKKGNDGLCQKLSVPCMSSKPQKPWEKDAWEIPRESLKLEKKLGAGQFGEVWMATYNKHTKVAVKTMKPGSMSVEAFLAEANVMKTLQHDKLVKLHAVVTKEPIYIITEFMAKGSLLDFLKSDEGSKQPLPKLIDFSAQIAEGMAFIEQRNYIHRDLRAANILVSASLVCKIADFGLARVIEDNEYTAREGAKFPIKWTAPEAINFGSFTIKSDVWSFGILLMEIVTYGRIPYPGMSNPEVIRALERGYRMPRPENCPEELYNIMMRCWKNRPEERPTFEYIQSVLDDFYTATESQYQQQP

Row | Structure (SMILES) | inhibition [1] | inhibition [2] | inhibition [3] | inhibition [4] | inhibition [5] | inhibition [6] | inhibition [7] | inhibition [8] | inhibition [9] | inhibition [10]
1 | Cc1ccc(-c2cc3c(NC(=O)C4CC4)ncnc3o2)cc1 | 5.49% | 7.39% | 21.8% | 5.44% | 5.98% | 5.37% | 5.18% | 5.59% | 2.34% | 1.76%
2 | COc1cc(Nc2ncc(-c3ccccc3)o2)cc(OC)c1 | 26.5% | 8.41% | 19.9% | -0.03% | 4.18% | 1.03% | 5.64% | 2.92% | 2.43% | -0.12%
3 | COc1cc(N2CCN(C(C)C)CC2)ccc1Nc1nc(Nc2cccc(F)c2C(=O)O)c2cc[nH]c2n1 | 0.99% | 4.6% | 9.23% | 65.7% | 89.8% | 82.6% | 95.5% | 22.1% | 82.3% | 1.35%
4 | O=C(Nc1n[nH]c2nnc(-c3cccnc3)cc12)C1CC1 | 4.86% | 0.81% | 2.83% | 0.22% | -1.27% | 3.48% | 1.82% | -0.87% | -1.01% | 0.11%
5 | Fc1cccc(COc2ccc(Nc3ncncc3C#Cc3ccccc3)cc2Cl)c1 | 2.9% | 5.09% | 7.44% | 3.73% | 3.91% | 2.77% | 4.63% | 0.84% | 3.29% | 1.58%
6 | COC(=O)Nc1nc2cc(Oc3ccc(NC(=O)Nc4ccccc4)cc3)ccc2[nH]1 | 4.68% | 2.26% | 4.53% | 0.4% | -0.2% | 3.75% | 6.99% | 0.98% | 1.1% | -0.1%
7 | CC(C)c1ccc(-c2cc(-c3c[nH]nc3-c3ccccn3)ccn2)cc1 | 1.91% | 2.47% | 4.67% | 1% | 2.04% | -0.15% | 1.37% | -0.94% | -0.37% | 0.84%
8 | N#Cc1cccc(Nc2ncc(-c3ccccc3)o2)c1 | 10.8% | 0.69% | 7.33% | 0.34% | 0.27% | 1.81% | 4.42% | 0.61% | -0.06% | 1.16%
9 | Cc1c2ccc(N(C)c3ccnc(Nc4cccc(S(N)(=O)=O)c4)n3)cc2nn1C | 60.5% | 31.2% | 73.8% | -4.22% | 13.1% | 7.68% | 18.7% | 2.78% | 2.81% | -1.73%
10 | COc1c(C(N)=O)cc(-c2ccc(Cl)cc2)cc1-c1ccc(S(N)(=O)=O)cc1 | 2.81% | 6.39% | 7.93% | 7.44% | 4.41% | 9.51% | 5.04% | 2.33% | 3.46% | 2.02%
11 | Nc1ncnc2occ(-c3ccc(NC(=O)Nc4cc(C(F)(F)F)ccc4F)cc3)c12 | 24.3% and 15.7% | 9.61% and 2.25% | 46.5% and 31.6% | 11.3% and 1.32% | 10.7% and 0.73% | 2.86% and 1.65% | 13.2% and 8.78% | 1.56% and -3.07% | 1.62% and -3% | 2.22% and -1.63%
12 | CNC(=O)c1ncccc1Nc1nc(Nc2cc3c(cc2OC)CCCN3C(=O)CN(C)C)nc2[nH]ccc12 | 2.48% | 5.56% | 8.62% | 97% | 97.9% | 100% | 98.1% | 78.2% | 94.3% | 1.95%
13 | CC1(C)CC(n2cnc(-c3ccc(F)cc3)c2-c2ccnc(N)n2)CC(C)(C)N1 | 2.65% | 2.18% | 3.22% | 1.3% | 3.3% | 4.97% | 4.07% | -0.08% | -1.13% | 0.29%
14 | c1ccc(-c2n[nH]cc2-c2ccnc(-c3ccc(OCCn4ccnc4)cc3)c2)nc1 | 7.07% | 1.8% | 9.8% | 6.59% | 2.24% | 2.91% | 2.56% | -0.75% | -0.28% | 0.01%
15 | COc1ccc(Nc2ncc(-c3ccccc3)o2)cc1OC | 26.1% | 5.41% | 30.2% | 0.16% | 2.03% | 1.73% | 1.42% | -0.23% | -0.92% | 1.19%
16 | O=C(O[C@H]1CN[C@H](C#Cc2cc3ncnc(Nc4ccc(OCc5cccc(F)c5)c(Cl)c4)c3s2)C1)N1CCOCC1 | 6.59% | 3.37% | 6.71% | 6.13% | 14.8% | 7.72% | 5.91% | 3.84% | 3.3% | 0.99%

Row | Structure (SMILES) | inhibition [1] | inhibition [2] | inhibition [3] | inhibition [4] | inhibition [5] | inhibition [6] | inhibition [7] | inhibition [8] | inhibition [9] | inhibition [10]
17 | Cc1cc(O)cc(C)c1/C=C/c1cncc(C(N)=O)c1 | 36.2% | 15.2% | 65.3% | 5.33% | 2.8% | 3.56% | 2.45% | 1.49% | 1.71% | 1.53%
18 | c1cnn2ncc(-c3ccnc(NCCCN4CCOCC4)n3)c2c1 | 3.59% | 8.43% | 6.17% | 3.62% | 1.61% | 4.01% | 4.01% | 2.15% | 0.25% | 1.02%
19 | CS(=O)(=O)CCNCc1ccc(-c2ccc3ncnc(Nc4ccc(OCc5cccc(C(F)(F)F)c5)cc4)c3c2)o1 | 0.05% | 9.32% | 11.7% | 18.2% | 11.6% | 11.2% | 3.04% | 1.51% | 3.38% | 1.71%
20 | CNC(=O)c1sc(-n2cnc3cc(OC)c(OC)cc32)cc1OCc1ccccc1C(F)(F)F | 18.9% | 5.55% | 14% | -3.71% | 1.09% | -4.16% | -0.01% | 2.15% | 2.12% | 0.38%
21 | CC1=C(C(=O)Nc2ccc3[nH]nc(C)c3c2)C(c2ccc(C(F)(F)F)cc2)CC(=O)N1 (stereo not given) | 2.72% | 4.64% | 9.34% | 2.37% | 3.78% | 0.03% | 1.72% | 2.64% | 1.26% | 1.81%
22 | Nc1nccc(-c2c(-c3ccc(F)cc3)ncn2C2CCNCC2)n1 | 1.62% and 4.51% | -2.39% and 2.85% | 2.05% and 5.24% | -2.26% and -0.62% | -1.54% and 3.61% | -1.93% and 3.33% | 1.25% and 4.93% | -5.25% and 0.92% | -4.64% and -1.2% | -0.56% and 0.6%
23 | N#Cc1ccc2c(-c3ccnc(NC4CC4)n3)c(-c3ccc(F)cc3)nn2c1 | 0.92% | 1.95% | 1.1% | 1.58% | -2.63% | 0.02% | -1.67% | -0.15% | 0.6% | 0.02%
24 | CNC(=O)c1cncc(/C=C/c2ccccc2C)c1 | 10.8% | 6.15% | 20.1% | 3.6% | 6.92% | 2.85% | 2.34% | 4.17% | 2.86% | 1.32%
25 | OCCCNc1nccc(-c2c(-c3ccc(F)cc3)nn3cc(C(F)(F)F)ccc23)n1 | 4.88% | 5.52% | 5.92% | 1.8% | 1.03% | 0.28% | 3.33% | 3.08% | 1.53% | 1.09%
26 | CS(=O)(=O)CCNCc1ccoc1-c1ccc2ncnc(Nc3ccc(OCc4ccccc4)cc3)c2c1 | 7.94% | 0.7% | 5.65% | 1.37% | -0.73% | 0.36% | 1.13% | -1.72% | 0.44% | -0.12%
27 | CCS(=O)(=O)c1ccc(OC)c(Nc2ncc(-c3cccc(F)c3)o2)c1 | 72.4% | 33% | 74.3% | 5.72% | 6.74% | 7.03% | 8.47% | 2.84% | 4.59% | 2.16%
28 | O=C(O[C@H]1CN[C@H](C#Cc2cc3ncnc(Nc4ccc5c(cnn5Cc5ccccc5)c4)c3s2)C1)N1CCOCC1 | 8.19% | -0.73% | 3.3% | -2.85% | -0.43% | 2.89% | 1.79% | -1.64% | -2.28% | -1.11%
29 | Fc1ccc(Nc2nccc(-c3c(-c4ccc(C(F)(F)F)cc4)nn4ncccc34)n2)cc1F | 2.19% | 4.54% | 7.92% | 1.9% | 4.26% | 4.61% | 3.27% | 3.45% | 2.2% | 1.45%
30 | COc1ccccc1-c1cc(/C=C2\C(=O)Nc3ncc(Br)cc32)cc(Br)c1O | 26.3% | 7.67% | 12.5% | 0.89% | 2.09% | 3.72% | 6.87% | 2.46% | 1.02% | 1.08%
31 | NS(=O)(=O)c1ccc(N/N=C2\C(=O)Nc3ccc(C(=O)NCc4ccncc4)cc32)cc1 | 50.9% | 5.39% | 16.3% | 10.1% | 9.32% | 1.24% | 3.32% | 2.61% | 2.45% | 0.99%
